Consider 29 molecules from PubChem BioAssay (NCATS).

Where “and” joins values, the source holds several entries; their conditions need not be identical. Identical values can stand only once.

The nature of this assay: qHTS drug screen for cell cycle checkpoint inhibitors in PARPi-resistant BRCA-mutant ovarian cancer cell lines. (AID 1963452). Conditions: PEO1/OlaR viability, CellTiter-Glo luminescence, 96 h; measured here: PEO4 Z-AUC; stronger effect = lower value. The gist of the method:
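PEO1, PEO4 and PEO1/OlaR ovarian cancer cells, 600 per well, exposed 96 h at 37C to a dilution series. Viability read by CellTiter-Glo luminescence, normalized to DMSO and empty wells; activity summarized as Z-AUC.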
Regarding `COc1ccc(C(=O)C2CCN(CC(=O)N(Cc3nc4c(c(=O)[nH]3)COCC4)CC3CC3)CC2)cc1`, the Z-AUC was -0.695. As for `CO[C@@H](C)Cn1c(=O)n(C)c2cnc3ccc(-c4cncc(C(C)(C)O)c4)cc3c21`, the Z-AUC is -2.14. As for `Cc1cc(O)c(-c2ccc([C@@H](C)CN(C)C)cc2)c2c1[nH]c(=O)c1sccc12`, the Z-AUC is -2.02. Then `CN1CCN(C2CCC(n3cc(-c4ccc(Oc5ccccc5)cc4)c4c(N)ncnc43)CC2)CC1` (centres undefined), with -0.439; and `Cc1c(C(=O)N2CCOc3ccc(-c4ccc(N)nc4)cc3C2)ccc(S(C)(=O)=O)c1F`, with 0.378. In the case of `CCN1CCN(Cc2ccc(NC(=O)c3ccc(C)c(/C=C/c4cnc5[nH]ccc5c4OC)c3)cc2C(F)(F)F)CC1`, the Z-AUC was -1.42. As for `CN(C)C/C=C/C(=O)Nc1cccc(C(=O)Nc2cccc(Nc3ncc(Cl)c(-c4c[nH]c5ccccc45)n3)c2)c1`, the Z-AUC is -1.32. Take `CCN1CCN(Cc2ccc(NC(=O)Nc3ccc(Oc4cc(NC)ncn4)cc3)cc2C(F)(F)F)CC1`: the Z-AUC was -1.71. Take `Cc1cc(Nc2cc(N3CCN(C)CC3)nc(/C=C/c3ccccc3)n2)n[nH]1`: the Z-AUC is -1.32. For `C#CC[C@H](c1nc2cc(Cl)ccc2c(=O)n1Nc1ccccc1)N(CCCN)C(=O)c1cccc(Cl)c1F`, the Z-AUC is -1.5.

Turning to `CO[C@H]1C[C@@H]2CC[C@@H](C)[C@@](O)(O2)C(=O)C(=O)N2CCCC[C@H]2C(=O)O[C@H]([C@H](C)C[C@@H]2CC[C@@H](OP(C)(C)=O)[C@H](OC)C2)CC(=O)[C@H](C)/C=C(\C)[C@@H](O)[C@@H](OC)C(=O)[C@H](C)C[C@H](C)/C=C/C=C/C=C/1C`, the Z-AUC was -0.0432. In the case of `CC#CC(=O)N1CCC[C@H]1c1nc(-c2ccc(C(=O)Nc3ccccn3)cc2)c2c(N)nccn12`, the Z-AUC turned out to be 0.342.

Consider `COC(=O)N[C@@H](C)CNc1nccc(-c2cn(C(C)C)nc2-c2cc(Cl)cc(NS(C)(=O)=O)c2F)n1`, for which the Z-AUC was -0.157.

For the molecule `CCOCc1nc2c(N)nc3ccccc3c2n1CC(C)(C)O`, the Z-AUC is -0.947. Take `CCNC(=O)Nc1ncc(-c2cc(-c3c(C)cc(OC)cc3C)nc(-c3cnccn3)n2)s1`: the Z-AUC was determined as 1.47. For the molecule `O=C(/C=C\n1cnc(-c2cc(C(F)(F)F)cc(C(F)(F)F)c2)n1)N1CC(F)(F)C1`, the Z-AUC is -1.38. Take `COc1cc(OC)c(/C=C/S(=O)(=O)Cc2ccc(OC)c(NCC(=O)O)c2)c(OC)c1`: the Z-AUC was -1.96. With `CC[C@]1(O)CC2CN(CCc3c([nH]c4ccccc34)[C@@](C(=O)OC)(c3cc4c(cc3OC)N(C)[C@H]3[C@@](O)(C(=O)OC)[C@H](OC(C)=O)[C@]5(CC)C=CCN6CC[C@]43[C@@H]65)C2)C1` (some centres undefined), the Z-AUC was -0.893. As for `O=C(/C=C/c1cccc(S(=O)(=O)Nc2ccccc2)c1)NO`, the Z-AUC is -1.35.

For `COc1cc2ncnc(Nc3ccc(F)c(Cl)c3)c2cc1NC(=O)/C=C/CN1CCCCC1`, the Z-AUC is -1.24. As to `CC[C@@](C)(Nc1ccnc(-c2c[nH]c3ncccc23)n1)C(=O)NCC(F)(F)F`, the Z-AUC is -0.4. In the case of `Cc1ccc(-c2ccc3c(ccc4sc5c(c43)NC[C@@H](C)NC5=O)n2)cn1`, the Z-AUC is -0.383.

Regarding `CS(=O)(=O)N1CCC(NC(=O)c2[nH]ncc2NC(=O)c2c(Cl)cccc2Cl)CC1`, the Z-AUC was -1.67. Then `COc1cccc(Nc2ncnn3ccc(CN4CC[C@@H](N)[C@H](O)C4)c23)c1`, with -1.16; and `Cc1cc(OCc2nnc(SC3CCCC3)n2-c2cccnc2)ccc1-c1ccc(S(C)(=O)=O)cc1`, with -2.2.

`c1cc(Nc2cc(C3CC3)[nH]n2)nc(Nc2ccc3nc[nH]c3c2)n1`: the Z-AUC is -2.23. With `COC(=O)N(C)c1c(N)nc(-c2nn(Cc3ccccc3F)c3ncccc23)nc1N`, the Z-AUC is 0.894. As for `CC[C@]12C=CCN3CC[C@@]4(c5cc([C@@]6(C(=O)OC)C[C@H]7C[C@@H](C(C)(F)F)CN(Cc8c6[nH]c6ccccc86)C7)c(OC)cc5N(C)[C@H]4[C@@](O)(C(=O)OC)[C@@H]1OC(C)=O)[C@@H]32`, the Z-AUC is -1.63 and -1.07. Then `Cc1ccc(S(=O)(=O)Cc2nc(-c3ccc(C(=O)NCc4cccnc4)cc3)oc2C)cc1`, with -2.76.
